Source: publication PMC10812921, “Transcriptional Coactivator BOB1 (OBF1, OCA-B) Modulates the Specificity of DNA Recognition by the POU-Domain Factors OCT1 and OCT2 in a Monomeric Configuration”

Tests used:
POU1 (OCT1 POU domain) = POU1 (OCT1 POU domain) (human, UniProt P14859 260-458); experiment: EMSA-SELEX-seq; no BOB1; 20 mM Tris-HCl pH 7.6, 140 mM NaCl, 10% glycerol, 0.5 mM EDTA, 0.05% Triton X-100, 0.1 mg/mL BSA, 0.1 mg/mL poly(dI-dC), 5 mM DTT, room temperature, 20 min; high values mean tight binding; details: protein: recombinant; dsDNA, one strand shown
Chain of POU1 (OCT1 POU domain) (P14859 260-458): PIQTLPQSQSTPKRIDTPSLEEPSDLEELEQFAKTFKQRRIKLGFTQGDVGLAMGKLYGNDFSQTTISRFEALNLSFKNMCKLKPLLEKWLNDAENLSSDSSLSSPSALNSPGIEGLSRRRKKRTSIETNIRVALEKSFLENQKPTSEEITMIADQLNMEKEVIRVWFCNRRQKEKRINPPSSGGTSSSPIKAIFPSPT
Method in brief: (§1)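 Binding preference is the percentage of sequenced 8-mers matching a motif pattern. Tagged POU-domain proteins expressed in E. coli BL21 were purified under denaturing conditions and renatured. For binding, 30 ng protein met 300 ng of a PCR-amplified double-stranded random 35-nt library, with or without 28 ng coactivator protein, in 20 μL Tris–HCl pH 7.6 binding buffer for 20 min at RT. Complex bands were cut from native 6% PAGE, eluted and PCR-amplified over four rounds, then Illumina-sequenced.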

POU2 (OCT2 POU domain) = target: T1, POU2 (OCT2 POU domain) (human, UniProt P09086 175-386); experiment: as above; details: protein: recombinant; dsDNA, one strand shown
T1 sequence: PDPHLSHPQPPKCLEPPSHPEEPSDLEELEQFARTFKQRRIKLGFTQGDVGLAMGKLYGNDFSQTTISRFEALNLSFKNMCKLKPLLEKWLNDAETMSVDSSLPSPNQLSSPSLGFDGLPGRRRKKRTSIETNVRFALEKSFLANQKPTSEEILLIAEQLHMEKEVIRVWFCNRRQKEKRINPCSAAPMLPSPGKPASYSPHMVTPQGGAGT
Method in brief: as §1

[1] = target: POU1 (OCT1 POU domain);BOB1 (OBF1, OCA-B) (human;human, UniProt P14859;Q16633 260-458;1-256, |); experiment: EMSA-SELEX-seq; with BOB1 (ternary complex band); 20 mM Tris-HCl pH 7.6, 140 mM NaCl, 10% glycerol, 0.5 mM EDTA, 0.05% Triton X-100, 0.1 mg/mL BSA, 0.1 mg/mL poly(dI-dC), 5 mM DTT, room temperature, 20 min; high values mean tight binding; details: protein: recombinant;recombinant; copies: 1;1; dsDNA, one strand shown
Method in brief: as §1

[2] = target: T2, POU2 (OCT2 POU domain);BOB1 (OBF1, OCA-B) (human;human, UniProt P09086;Q16633 175-386;1-256, |); experiment: as above; details: protein: recombinant;recombinant; copies: 1;1; dsDNA, one strand shown
T2 sequence 1: T1 sequence
T2 sequence 2: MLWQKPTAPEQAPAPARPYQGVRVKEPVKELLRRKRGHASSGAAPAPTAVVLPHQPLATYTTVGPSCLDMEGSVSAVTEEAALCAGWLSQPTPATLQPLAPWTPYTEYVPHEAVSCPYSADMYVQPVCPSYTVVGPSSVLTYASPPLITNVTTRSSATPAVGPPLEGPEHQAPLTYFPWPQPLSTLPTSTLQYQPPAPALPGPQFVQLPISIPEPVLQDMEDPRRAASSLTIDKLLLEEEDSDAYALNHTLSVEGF
Method in brief: as §1

Sequence	binding signal (POU1 (OCT1 POU domain))	binding signal (POU2 (OCT2 POU domain))	binding signal [1]	binding signal [2]
ATACTAAG	0.045 % of ANNNNAAN 8-mers	0.0518 % of ANNNNAAN 8-mers	0.0441 % of ANNNNAAN 8-mers	0.0438 % of ANNNNAAN 8-mers
ACTGCAAG	0.0133 % of ANNNNAAN 8-mers	0.0144 % of ANNNNAAN 8-mers	0.016 % of ANNNNAAN 8-mers	0.0107 % of ANNNNAAN 8-mers
AGTAGAAA	0.0511 % of ANNNNAAN 8-mers	0.0708 % of ANNNNAAN 8-mers	0.0464 % of ANNNNAAN 8-mers	0.052 % of ANNNNAAN 8-mers
ATACAAAG	0.0984 % of ANNNNAAN 8-mers	0.0938 % of ANNNNAAN 8-mers	0.139 % of ANNNNAAN 8-mers	0.09 % of ANNNNAAN 8-mers
ATGGCAAC	0.0263 % of ANNNNAAN 8-mers	0.0219 % of ANNNNAAN 8-mers	0.0297 % of ANNNNAAN 8-mers	0.0264 % of ANNNNAAN 8-mers
ATATGAAC	0.0389 % of ANNNNAAN 8-mers	0.0495 % of ANNNNAAN 8-mers	0.03 % of ANNNNAAN 8-mers	0.0528 % of ANNNNAAN 8-mers
ATGGGAAG	0.0652 % of ANNNNAAN 8-mers	0.0696 % of ANNNNAAN 8-mers	0.0683 % of ANNNNAAN 8-mers	0.0735 % of ANNNNAAN 8-mers
AATTAAAG	0.187 % of ANNNNAAN 8-mers	0.22 % of ANNNNAAN 8-mers	0.112 % of ANNNNAAN 8-mers	0.121 % of ANNNNAAN 8-mers
AAACCAAT	0.0336 % of ANNNNAAN 8-mers	0.0265 % of ANNNNAAN 8-mers	0.0437 % of ANNNNAAN 8-mers	0.0347 % of ANNNNAAN 8-mers
AGCCTAAC	0.0153 % of ANNNNAAN 8-mers	0.0144 % of ANNNNAAN 8-mers	0.0109 % of ANNNNAAN 8-mers	0.0157 % of ANNNNAAN 8-mers
AGTAAAAC	0.0427 % of ANNNNAAN 8-mers	0.0391 % of ANNNNAAN 8-mers	0.0663 % of ANNNNAAN 8-mers	0.0454 % of ANNNNAAN 8-mers
ATGGTAAC	0.0454 % of ANNNNAAN 8-mers	0.0621 % of ANNNNAAN 8-mers	0.0316 % of ANNNNAAN 8-mers	0.0429 % of ANNNNAAN 8-mers
AGGTCAAC	0.0198 % of ANNNNAAN 8-mers	0.0288 % of ANNNNAAN 8-mers	0.0269 % of ANNNNAAN 8-mers	0.0289 % of ANNNNAAN 8-mers
ATAAGAAG	0.0614 % of ANNNNAAN 8-mers	0.0771 % of ANNNNAAN 8-mers	0.0562 % of ANNNNAAN 8-mers	0.0636 % of ANNNNAAN 8-mers
AGAAGAAG	0.029 % of ANNNNAAN 8-mers	0.0547 % of ANNNNAAN 8-mers	0.0379 % of ANNNNAAN 8-mers	0.0454 % of ANNNNAAN 8-mers
ACTCCAAT	0.0294 % of ANNNNAAN 8-mers	0.0219 % of ANNNNAAN 8-mers	0.0242 % of ANNNNAAN 8-mers	0.0231 % of ANNNNAAN 8-mers

Sequence	binding signal (POU1 (OCT1 POU domain))	binding signal (POU2 (OCT2 POU domain))	binding signal [1]	binding signal [2]
ATCTTAAG	0.0461 % of ANNNNAAN 8-mers	0.0541 % of ANNNNAAN 8-mers	0.0503 % of ANNNNAAN 8-mers	0.0438 % of ANNNNAAN 8-mers
ATTCCAAC	0.0339 % of ANNNNAAN 8-mers	0.0432 % of ANNNNAAN 8-mers	0.0269 % of ANNNNAAN 8-mers	0.0223 % of ANNNNAAN 8-mers
AAAGAAAT	0.145 % of ANNNNAAN 8-mers	0.112 % of ANNNNAAN 8-mers	0.16 % of ANNNNAAN 8-mers	0.0958 % of ANNNNAAN 8-mers
AGACCAAG	0.0137 % of ANNNNAAN 8-mers	0.0121 % of ANNNNAAN 8-mers	0.0164 % of ANNNNAAN 8-mers	0.014 % of ANNNNAAN 8-mers
AACTTAAA	0.0526 % of ANNNNAAN 8-mers	0.0501 % of ANNNNAAN 8-mers	0.046 % of ANNNNAAN 8-mers	0.038 % of ANNNNAAN 8-mers
ACTTCAAC	0.0145 % of ANNNNAAN 8-mers	0.015 % of ANNNNAAN 8-mers	0.0121 % of ANNNNAAN 8-mers	0.0231 % of ANNNNAAN 8-mers
ATCATAAA	0.0736 % of ANNNNAAN 8-mers	0.0944 % of ANNNNAAN 8-mers	0.0425 % of ANNNNAAN 8-mers	0.0586 % of ANNNNAAN 8-mers
ATGTCAAT	0.0828 % of ANNNNAAN 8-mers	0.0869 % of ANNNNAAN 8-mers	0.0722 % of ANNNNAAN 8-mers	0.0743 % of ANNNNAAN 8-mers
ATGCTAAT	1.85 % of ANNNNAAN 8-mers	1.82 % of ANNNNAAN 8-mers	0.249 % of ANNNNAAN 8-mers	0.283 % of ANNNNAAN 8-mers
ACTTGAAT	0.0828 % of ANNNNAAN 8-mers	0.0961 % of ANNNNAAN 8-mers	0.0613 % of ANNNNAAN 8-mers	0.071 % of ANNNNAAN 8-mers
ATACTAAT	0.17 % of ANNNNAAN 8-mers	0.182 % of ANNNNAAN 8-mers	0.0745 % of ANNNNAAN 8-mers	0.11 % of ANNNNAAN 8-mers
AGCACAAT	0.0233 % of ANNNNAAN 8-mers	0.0311 % of ANNNNAAN 8-mers	0.0258 % of ANNNNAAN 8-mers	0.0264 % of ANNNNAAN 8-mers
ATCTGAAC	0.0275 % of ANNNNAAN 8-mers	0.0265 % of ANNNNAAN 8-mers	0.0258 % of ANNNNAAN 8-mers	0.0429 % of ANNNNAAN 8-mers
ATGTTAAG	0.128 % of ANNNNAAN 8-mers	0.146 % of ANNNNAAN 8-mers	0.0835 % of ANNNNAAN 8-mers	0.0966 % of ANNNNAAN 8-mers
ACTCAAAT	0.0889 % of ANNNNAAN 8-mers	0.061 % of ANNNNAAN 8-mers	0.127 % of ANNNNAAN 8-mers	0.0768 % of ANNNNAAN 8-mers
AAATGAAT	0.256 % of ANNNNAAN 8-mers	0.273 % of ANNNNAAN 8-mers	0.181 % of ANNNNAAN 8-mers	0.239 % of ANNNNAAN 8-mers
